HEK cytotox = kills HEK 293 cells; HEK 293 viability, ATP luminescence (CellTiter-Glo), 48-72 h; AID 1345083; Potency, µM (series often up to 115 µM), usual class: inhibitors; 94,000 tested, 6.6% active; note: nearly all actives have a fitted effect of over 60% in size
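Pintool-delivered compounds were incubated with HEK 293 cells (250 cells/well) at 37 degree Celsius for 48 or 72 hr. ATP-dependent luminescence (CellTiter-Glo) then reported remaining viable cells.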
hNpr1 antagonist = blocks ANP-stimulated signaling of human Npr1 receptor; P16066; Potency, µM (titrated, usually from 46.3 µM), most hits filed as inhibitors; 76,000 tested, 1.6% active; HEK293 hNpr1 GloSensor cGMP, ANP-stimulated luminescence; calls by dose curve; note: nearly all actives have a fitted effect of over 60% in size
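HEK293 cells stably expressing human Npr1 and cGMP GloSensor pGS-40F, loaded 2 h with 2% GloSensor reagent, given compound 30 min at room temperature. Luminescence read before and 20 min after 0.1 nM hNppA.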
GPT2 inhibitor = inhibitors of human GPT2 alanine aminotransferase | Q8TD30 | Recombinant GPT2, coupled pyruvate oxidase/HRP Amplex Red fluorescence | Potency, µM (top dose mostly 57.7 µM), most hits filed as inhibitors | 100,000 tested, 0.25% active | AID 1671188; note: nearly all actives have a fitted effect of over 60% in size
Target sequence (Q8TD30 whole entry, looked up): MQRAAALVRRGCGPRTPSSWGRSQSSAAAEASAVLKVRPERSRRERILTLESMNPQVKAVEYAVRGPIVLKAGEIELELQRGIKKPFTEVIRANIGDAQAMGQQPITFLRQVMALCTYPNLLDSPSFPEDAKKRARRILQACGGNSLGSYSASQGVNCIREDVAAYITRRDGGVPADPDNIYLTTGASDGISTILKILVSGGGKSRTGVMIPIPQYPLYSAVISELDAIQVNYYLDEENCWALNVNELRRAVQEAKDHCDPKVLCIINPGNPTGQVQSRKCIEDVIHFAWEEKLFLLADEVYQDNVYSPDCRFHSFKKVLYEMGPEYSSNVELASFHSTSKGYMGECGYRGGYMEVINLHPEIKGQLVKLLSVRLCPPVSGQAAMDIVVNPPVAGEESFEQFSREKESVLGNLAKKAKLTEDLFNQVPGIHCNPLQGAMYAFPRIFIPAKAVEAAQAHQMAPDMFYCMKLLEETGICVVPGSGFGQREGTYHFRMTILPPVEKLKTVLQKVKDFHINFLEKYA
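Inhibition is scored from Amplex Red fluorescence generated when pyruvate oxidase and HRP act on pyruvate released by GPT2. Reactions contain 10ng/uL enzyme, 250uM a-KG and 2mM L-alanine and run 30 min at room temperature.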
FLuc inh = Photinus pyralis luciferase inhibition. P08659. purified P. pyralis luciferase, luminescence, biochemical. Potency, µM (highest dose often 115 µM), actives largely listed as inhibitors. 76,000 tested, 2.5% active. AID 1347043; note: nearly all actives have a fitted effect of over 65% in size
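Cell-free enzyme assay, 10nM P. pyralis luciferase, luciferin and ATP each at 10uM. Inhibition profiled over a 6-point titration, read as luminescence.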
3T3 cytotox = cytotoxic compounds in NIH 3T3 cells; 94,000 tested, 4.3% active; NIH 3T3 viability, CellTiter-Glo ATP luminescence, 48-72 h; Potency, µM (highest dose often 96.7 µM), most hits filed as inhibitors; note: nearly all actives have a fitted effect of over 55% in size
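Viability of NIH 3T3 cells after 48 or 72 hr compound treatment at 37 °C was assessed by CellTiter-Glo, with luminescence imaged following a 10 min room-temperature step.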
A number is an active result; . = inactive; ? = inconclusive; / = not tested or not shown; [ ] = dose if it differs, or a comment. This is a sample that favours compounds with a hit; in the whole collection about 10% have one here. Unless noted, calls come from the whole dose curve; as a rule, active = well fitted curve in the direction sought with a large enough effect; inconclusive = small, poorly fitted or top-dose-only effect, or another doubt; inactive = no such curve, though single readings can be large; an effect the other way counts as inactive or inconclusive.

SMILES	HEK cytotox	hNpr1 antagonist	GPT2 inhibitor	FLuc inh	3T3 cytotox
CC(c1cccs1)N(C)C(=O)c1cccc(Cl)c1 (configuration not stated)	100µM	.	.	.	.
CN1CCCC2(CCN(C(=O)CCCOc3ccccc3)C2)C1=O (configuration not stated)	.	.	.	28.2µM	.
CC(=O)N1CCC(Cc2ccc(CN(C(=O)c3cccs3)C3CC3)cc2)CC1	?	/	.	/	?
COCC(=O)N1CCN(C(=O)c2ccc(-c3ccc(OC)nn3)cc2)CC1	.	/	/	/	.
COCCNC(=O)[C@H]1C[C@H](Oc2ccccc2)CN1C(=O)c1ccc(F)cc1	.	.	?	.	.
COc1c[nH]c(CN2CCCC(CCc3ccccc3C)C2)cc1=O (configuration not stated)	.	.	.[11.5 µM]	.	.
O=C(NC1CCN(Cc2ccc(-c3ccsc3)cc2)C1)c1cccnc1 (configuration not stated)	?	/	.	/	?
O=C1NC(=NC2CCCC2)C2(CCN(Cc3cccnc3)C2)N1c1cc(F)cc(F)c1 (configuration not stated)	.	/	.	/	32µM
CCCCCC(=O)Nc1nc2c(s1)C[C@@H]1[C@](C)(CO)[C@H](O)CC[C@@]1(C)[C@@H]2CC(=O)N[C@@H](CO)CC(C)C	?	.	?	.	79µM
COc1ncccc1-c1nccc2c(=O)cc(N3CCOCC3)oc12	?	.	.	.	50.1µM
CN1CCCC2(CCN(C(=O)CCc3ccccc3O)C2)C1=O (configuration not stated)	.	.	.[11.5 µM]	.	.
COc1ccc(-c2cc(C(=O)NCc3c(C)cc(C)[nH]c3=O)c3c(c2)N(C)CCO3)cc1	.	.	.	.	?
COc1cccc(C(=O)N2CCC(CCOc3ccc(F)cc3)C2)c1 (configuration not stated)	?	/	.	/	?
CCCC1(CO)CCCN(Cc2cc(-c3ccc(C)cc3)no2)C1 (configuration not stated)	?	.	.	?	?
Cc1ccc(-n2nc(C)c([C@@H]3C=C[C@@H](NCc4ccc(F)cc4)C3)c2C)cc1Cl	32µM	.	.	45µM	?
Cc1cccc(NC(=O)c2ccc3c(c2)N(C)C2CCCCCN2C3=O)c1 (configuration not stated)	?	.	.	35.5µM	?
Cc1ccc(OCC(=O)N2CC(Oc3ccc(-c4noc(-c5ccccc5)n4)cc3)C2)cc1	.	/	.	/	.
Cc1noc(C)c1-c1cc(-c2ccc([S+](C)(=O)[O-])cc2)cn2cncc12	?	.	.	.	?
COCCCNc1nc(-c2c(C)noc2C)cc2cc(C(C)C)oc12	89.1µM	.	.	.	?
O=C(c1nc2cccnc2n(CCc2ccccc2)c1=O)N1CCN(Cc2ccccc2)CC1	?	/	.	/	.
CC1(C)[C@H](Cc2cc(CN3CCOCC3)on2)C[C@@H]1NCc1ccc(CO)o1	.	.	.	.	.
COC(=O)[C@@H]1Cc2ncn(Cc3ccc(OC)cc3)c2CN1Cc1ccc(OC)cc1	?	.	.	.	?
COc1ccc(Nc2ccnc(N3CCN(C(=O)Nc4ccc(Cl)cc4)CC3)n2)cc1	?	/	.	/	.
O=c1c2nc(-c3cccc(O)c3)ccc2ncn1-c1ccccc1	?	.	.	70.8µM	8.91µM
CN1CCN(CCCNc2nccc(-c3ccccn3)n2)CC1	.	.	.	.	.
SMILES	HEK cytotox	hNpr1 antagonist	GPT2 inhibitor	FLuc inh	3T3 cytotox
CC1(CCCCN2CCOCC2)COc2ccc(C(=O)Nc3ccc4[nH]ccc4c3)cc2N1 (configuration not stated)	?	?	.	.	.
Cc1ccc([S+](=O)([O-])NC2CCCN(CCn3nc4n(c3=O)CCCC4)C2)cc1 (configuration not stated)	.	/	/	/	.
COc1ccc(C(=O)N2CCN(Cc3ccc(=O)n(C)c3)CC2)cc1F	.	.	.	40µM	.
COC(=O)[C@H](Cc1ccc(OC)cc1)NC(=O)[C@H]1CN(C(C)=O)CCN1S(=O)(=O)c1ccccc1	.	.	.	.	44.7µM
COc1ccccc1-c1ccc2ncc(Nc3cccc(O)c3)n2n1	?	.	.	?	?
CNC(=O)c1nc2cccnc2n(C2CC2)c1=O	.	/	.	/	.
Cc1noc(C)c1-c1cc2cc(C(C)C)oc2c(-c2cccc(CO)c2)n1	71µM	.	.	.	?
CC1(COc2ccc3[nH]ccc3c2)COc2ccc(C(=O)Nc3cccnc3)cc2N1 (configuration not stated)	100µM	?	.	.	89.1µM
COc1ccc(C(=O)NC2CCCN(c3ccc4nnc(C5CC5)n4n3)C2)cc1 (configuration not stated)	.	/	/	/	.
O=C(Nc1ccccc1)Nc1ccc([C@H]2OCC(=O)N(Cc3ccccc3)[C@@H]2CO)cc1	71µM	.	.	?	89µM
CN(C/C=C/c1ccccc1)C(=O)c1ccc(C2CCCNC2)cc1 (configuration not stated)	?	.	.	.	?
CSc1ccc(-c2cccc(C(=O)NCC(=O)NCc3ccc(F)cc3)c2)cc1	15.8µM	/	.	/	?
Cc1nnc(-c2cc(-c3ccccc3Oc3ccccc3)ccn2)n1CCN1CCOCC1	?	.	?	.	?
CCc1[nH]c2c(CNC(=O)c3cnc(C)nc3)cc(C)cc2c1C	.	.	.	.	?
COc1ccc(CNC(=O)C2CCCN2C(=O)c2cccc(-c3cccnc3)c2)cc1 (configuration not stated)	.	/	/	/	?
CC(=O)NC[C@@H]1C=C(C)[C@H](Cc2nc3ccc(F)cc3[nH]2)C[C@H]1C(C)C	44.7µM	.	.	.	79.4µM
CN(Cc1ccc(F)cc1)c1ccc2ncc(Nc3cccc(O)c3)n2n1	63.1µM	?	?	.	?
CN(C)c1nccnc1OC1CCN(C(=O)CC2CCCC2)C1 (configuration not stated)	?	.	.	35.5µM	.
Oc1cccc(-c2cc(-c3cccnc3)c3cncn3c2)c1	56µM	.	.	?	25µM
CN1CCN(c2ccc3ncc(Nc4ccccc4-c4ccccc4)n3n2)CC1	40µM	?	?	.	25µM
Cc1ccc(C2c3cc(OCc4nc(C(=O)N5CCCC5)co4)ccc3CCN2C(=O)C2CC2)cc1 (configuration not stated)	39.8µM	.	.	.	?
COc1ccc(C(=O)N[C@@H]2CCC[C@@H]2C(=O)NCCCN2CCCc3ccccc32)cc1	?	.	?	.	?
Cc1cc(=O)n(CC(=O)Nc2ccc(C)c(Cl)c2)c(N2CCc3ccccc3C2)n1	?	.	.	.	?
COC(=O)c1ccc2nc(C[C@@H]3C[C@@H](C(C)C)[C@H](CNCc4ccccc4F)C=C3C)[nH]c2c1	?	.	.	.	22.4µM
